Growth data for 40 compounds are collected here from PubChem BioAssay (NCI).

This is part of a sample that, as a whole, favours compounds with a hit. Of some 83,000 tested, about 20% had one in any assay.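 Step 1: grow cells in 96-well plates. Step 2: add test compound at a single concentration. Step 3: incubate 48 h. Step 4: record percent growth.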 Unmarked numbers belong to inactive results. The source made the active and inactive calls. The calls were made as follows: active = growth percent below 10; inactive = the rest.

This assay relates to HL-60(TB) leukemia. As to the kind of experiment: NCI-60 one-dose screen, 48 h (100 = growth as untreated, 0 = no growth, -100 = all killed). The settings on record: 10 µM unless noted.
With `CCCNc1nc2ccccc2c2c1S(=O)(=O)c1ccc(Cl)cc1C2=O`, the growth was -14.1% (active).
As to `CS(=O)(=O)c1ccc(/C(=N/NC(N)=S)c2ccc(F)cc2)cc1`, the growth is 99.1%.
To `O=[N+]([O-])c1cccc(-c2nc3sccn3c2-c2ccnc(NCCCNS(=O)(=O)c3ccc(Br)cc3)n2)c1` belongs 19.2%; to `CCCCCCn1c(=N)n(CC(O)COc2cccc(C)c2)c2ccccc21` (stereo not given), -48% (active); to `CCOC(=O)c1c(C)oc2ncnc(Nc3ccc(C(=O)NCCc4ccccc4)cc3)c12`, 87.7%.
Then `COc1ccc(-c2nc(N/N=C/c3cccc(O)c3)nc(N3CCOCC3)c2C#N)cc1`, with 49.2%; and `COc1ccc2oc(=O)cc(C3c4ccc([nH]4)C(c4cc(=O)oc5ccc(OC)cc45)c4ccc([nH]4)C(c4cc(=O)oc5ccc(OC)cc45)c4ccc([nH]4)C(c4cc(=O)oc5ccc(OC)cc45)c4ccc3[nH]4)c2c1` (stereo not given), with -14.5% (active); and `CC1=C2C(=C[C@@](C)(CO)[C@@H]2OC(=O)N(C)CCN(C)C(=O)OC(C)(C)C)C(=O)[C@](C)(O)C12CC2`, with 46.1%.
`CCOC(=O)c1csc(NC(=O)COc2cccc(/C=C3\CSc4ccccc4C3=O)c2)n1`: the growth is -77.5% (active).
For the compound `COc1ccn2c(C(C)=O)cc(C(=O)c3ccc4c(c3)Sc3ccccc3N4)c2c1`, the growth was -9.97% (active).
Consider `COc1cc(-c2nc3ccccc3[nH]2)ccc1OCC(=O)N=Nc1c(O)[nH]c2ccc(Cl)cc12`, for which the growth was -30.8% (active).
As for `O=C1/C(=C/c2ccc(F)c(F)c2)CN(C(=O)C(Cl)Cl)C/C1=C\c1ccc(F)c(F)c1`, the growth was -47.1% (active).
With `COc1cc(NC(C)CCCN)c2nc(C)ccc2c1OC` (stereo not given), the growth is -12.2% (active).
On to `N#Cc1c(N2CCOCC2)nc(=S)[nH]c1-c1ccco1`, for which the growth was 70.7%.
Regarding `C=C(C)[C@H]1CC/C(C)=C/CC[C@]2(C)O[C@H]2CC/C(C=O)=C\C1O` (stereo not given in full), the growth was 253%.
For `COc1cc(NCC(O)CN(CC(C)C)CC(C)C)c2nc(C)ccc2c1` (stereo not given), the growth is 81.2%.
For the compound `N#Cc1ccc(NC(=O)c2sc3nc4c(cc3c2N)C(=O)CCC4)cc1`, the growth is 81%.
In the case of `C/C(CC(C)C)=N/NC(N)=S`, the growth is 86.5%.
Then `Cc1nc(/N=C(\N)NC(=O)Nc2ccccc2Cl)sc1C`, with 3.77% (active).
As to `CC(C)(C)OC(=O)NC(CSCc1ccccc1)C(=O)ON1C(=O)CCC1=O` (stereo not given), the growth is 70.9%.
Turning to `C=C(C)[C@@H]1C[C@H](O)Cc2cc(F)ccc2N1`, the growth is -20.3% (active).
In the case of `CC(=O)Nc1nc(C)c(C(=O)N/N=C/c2cccn2C)s1`, the growth was 112%.
For the compound `CCNC(=O)Oc1ccc(/C(=C(\C)c2ccc(Cl)cc2)c2ccc(OCCN(CC)CC)cc2)cc1`, the growth was 23.9%.
For `O=c1c2cccc(F)c2sc2c(NCCCNCCO)nc3ccccc3c12`, the growth was -6.55% (active).
Take `O=C1Nc2c(ccc(Cl)c2Cl)/C1=C\c1cc(C(F)(F)F)cc(C(F)(F)F)c1`: the growth is -29.3% (active).
Take `Cc1ccccc1Nc1nc2nonc2nc1Nc1cccc(C)c1C`: the growth is 69.8%.
Then `Cc1ccc(-n2cc(-c3ccccc3)c3c2N=NN2CCN=C32)cc1`, with 101%; and `CCCCCCCCCCCCCCCCOCCCOP(=O)(O)C1CCCN(O)C1=O` (stereo not given), with -13.6% (active).
Consider `COc1cc(/C=C/C(=O)/C=C(O)/C=C/c2ccc(OC(=O)C34CC5CC(CC(C5)C3)C4)c(OC)c2)ccc1OC(=O)C12CC3CC(CC(C3)C1)C2`, for which the growth is 104%.
Consider `COc1ccc(-c2c(C#N)cnc(N)c2-c2nc3cc(C)c(C)cc3[nH]2)cc1`, for which the growth is 89.4%.
With `CC#CC(=O)N1CCC[C@H]1c1nc(-c2ccc(C(=O)Nc3ccccn3)cc2)c2c(N)nccn12`, the growth was 130%.
Regarding `COc1cc(/C=C/C(=O)c2ccc(Cl)cc2)cc(CN2CCCCC2)c1O`, the growth is 94.2%.
For the compound `COc1ccccc1-n1c(-c2csc(NC(C)=O)n2)n[nH]c1=S`, the growth is 96.6%.
For the compound `CCN(CC)S(=O)(=O)c1ccc(S(=O)(=O)N2CCC[C@@H](C(=O)N3CCN(c4nc(C(C)C)no4)CC3)C2)cc1`, the growth was 68.5%.
In the case of `O=C1c2c[n+](Cc3ccccc3)ccc2-c2nc3ccccc3c3ccnc1c23`, the growth was -29.6% (active).
In the case of `O=C1/C(=C/c2ccccc2Br)COc2ccc(O)cc21`, the growth is 17.1%.
Take `O=C(O)COc1ccc(-c2cssc2=S)cc1`: the growth was 101%.
Take `O=C1/C(=C/c2ccc(O)cc2)COc2ccc(-c3ccccc3)cc21`: the growth is -51% (active).
On to `CCOC(=O)/C=C(/C)Sc1cc(O)c2ccccc2c1O`, for which the growth was 20.5%.
Turning to `COc1cc2c(cc1-c1c(C)noc1C)ncc1nc(CN3CCOCC3)n([C@H](C)COC(F)F)c12`, the growth is 21.7%.
